Sampled rows, rich in hits. Any-hit rate of the full collection: about 1.6%.
KCNQ2 block: blocks the rat KCNQ2 potassium channel. O88943. CHO-K1 KCNQ2, FluxOR thallium flux, 20 min; active compounds read low. B-score at 10 µM. 310,000 compounds, 1.1% hits. AID 2156;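 active means fluorescence ratio B-score at most minus 3 library SDs, with starting brightness B-score within 2 library SDs, cut at about -5.5 in these data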
Target sequence (O88943 whole entry, looked up): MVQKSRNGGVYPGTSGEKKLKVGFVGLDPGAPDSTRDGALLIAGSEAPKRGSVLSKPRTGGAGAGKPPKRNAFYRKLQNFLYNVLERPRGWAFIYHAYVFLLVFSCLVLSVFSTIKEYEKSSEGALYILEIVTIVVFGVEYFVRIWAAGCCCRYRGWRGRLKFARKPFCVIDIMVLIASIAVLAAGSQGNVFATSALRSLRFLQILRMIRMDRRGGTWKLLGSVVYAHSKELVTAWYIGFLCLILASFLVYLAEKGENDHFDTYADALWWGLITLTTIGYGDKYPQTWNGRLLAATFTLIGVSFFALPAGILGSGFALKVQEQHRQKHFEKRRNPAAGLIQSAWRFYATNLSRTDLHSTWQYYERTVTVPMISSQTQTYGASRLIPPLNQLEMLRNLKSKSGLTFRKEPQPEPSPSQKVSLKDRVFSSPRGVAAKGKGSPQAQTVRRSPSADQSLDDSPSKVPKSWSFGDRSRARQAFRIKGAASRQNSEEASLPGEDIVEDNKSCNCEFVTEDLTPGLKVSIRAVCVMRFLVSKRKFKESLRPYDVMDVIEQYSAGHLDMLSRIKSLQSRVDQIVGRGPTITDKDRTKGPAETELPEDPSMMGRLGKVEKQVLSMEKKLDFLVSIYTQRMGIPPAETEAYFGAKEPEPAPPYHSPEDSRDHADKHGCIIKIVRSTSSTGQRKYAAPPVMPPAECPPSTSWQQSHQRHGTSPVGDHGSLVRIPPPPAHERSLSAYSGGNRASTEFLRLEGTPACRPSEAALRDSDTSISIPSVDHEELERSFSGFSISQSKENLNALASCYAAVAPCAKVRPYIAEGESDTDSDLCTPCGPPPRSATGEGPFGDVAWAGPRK
KCNQ2 enhance: potentiators of rat KCNQ2 potassium channel; O88943; CHO-K1 KCNQ2, FluxOR thallium flux fluorescence; active compounds read high; B-score at 10 µM; 310,000 compounds, 0.54% hits; AID 2239;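 active means fluorescence ratio B-score at least 3 SD of library B-scores, with initial fluorescence B-score within 3 of them, cut at about 5.3 in these data; same plate scores as AID 2156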;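 further: B-score of peak minus minimum over baseline fluorescence ratio after K+ and Tl+ stimulus; positive B-score means potentiation of KCNQ2 with more thallium influx and brighter signal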
An asterisk follows results filed as active.

For O=C(COc1ccccc1F)NCc1nc2ccccc2[nH]1 the results were KCNQ2 block inactive.
Screening COc1ccccc1CCC(=O)N(C)CC(=O)Nc1ccc(F)cc1 returned KCNQ2 block inactive.
Cc1cc(C)c2[nH]c(=O)c(C(c3nnnn3CC3CCCO3)N3CCCC(C)C3)cc2c1 (centres undefined) was read as KCNQ2 block -5.61* and KCNQ2 enhance -5.61.
For COc1cc(/C=N/NC(=O)C2C3CCCCC32C)cc(Br)c1O (centres undefined) the results were KCNQ2 block inactive.
For Cc1ccc(C2(C)NC(=O)N(CC(=O)Nc3ccccc3C(=O)NC3CCCC3)C2=O)cc1 (centres undefined) the results were KCNQ2 block inactive and KCNQ2 enhance 0.48.
For O=c1c2ccccc2[nH]c(=S)n1CCN1CCCCC1 the results were KCNQ2 block inactive and KCNQ2 enhance 0.03.
Cc1ccccc1NC(=O)c1cc(C(=O)c2cc(Cl)ccc2O)cn(-c2ccccc2C)c1=O was read as KCNQ2 block -5.6* and KCNQ2 enhance -5.6.
For FC(F)(F)c1nnc(-c2ccccc2)nc1Oc1ccc(Cl)cc1Cl the results were KCNQ2 block -7.72* and KCNQ2 enhance -7.72.
COc1ccc(OCCOCCOc2ccc(C)cc2[N+](=O)[O-])cc1 was read as KCNQ2 block inactive.
Cc1ccc(S(=O)(=O)NC2c3cccc4cccc(c34)C2Sc2ncccn2)cc1 (centres undefined) was read as KCNQ2 block -7.05* and KCNQ2 enhance -7.05.
For C=CCOc1ccccc1CNCCc1ccc(S(N)(=O)=O)cc1 the results were KCNQ2 block inactive.
For CCOC(=O)COc1nc(-c2ccco2)cc(-c2ccco2)c1C#N the results were KCNQ2 block inactive.
`O=C(CSc1nc(=O)n(CCN2CCOCC2)c2c1CCCC2)Nc1ccc(F)cc1F` gave KCNQ2 block inactive.
CN1CCN(C2Cc3cc(F)ccc3Sc3ccc(Cl)cc32)CC1 (centres undefined) was read as KCNQ2 block inactive.
CCOC(=O)Cn1nc(-c2ccccc2)c2ccccc2c1=O was read as KCNQ2 block inactive and KCNQ2 enhance 0.13.
O=S(=O)(c1ccccc1)N1CCN=C1SCc1c(F)cccc1Cl was read as KCNQ2 block -6.31* and KCNQ2 enhance -6.31.
Screening O=C(NCC1CCN(Cc2ccc(Cl)cc2)CC1)C1CCCN(c2ncnc3c2nc2n3CCCCC2)C1 (centres undefined) returned KCNQ2 block -6.57* and KCNQ2 enhance -6.57.
CC(CCc1ccccc1)NC(=S)NC1CCCCC1 (centres undefined) was read as KCNQ2 block inactive.
`CC(C)(C)c1ccc(NC(=O)c2ccc(=O)[nH]n2)cc1` gave KCNQ2 block inactive and KCNQ2 enhance 1.74.
For O=C(COC(=O)c1ccccc1OC(F)F)Nc1ccc2[nH]c(=O)[nH]c2c1 the results were KCNQ2 block inactive.
For CCc1ccccc1NC(=O)c1cc([N+](=O)[O-])ccc1N1CCOCC1 the results were KCNQ2 block inactive and KCNQ2 enhance 1.33.
COc1ccc(-c2cc(C(=O)NN3CCOCC3)c3ccccc3n2)cc1OC was read as KCNQ2 block inactive and KCNQ2 enhance 0.26.
For COc1ccc(-c2nc(=S)[nH][nH]2)cc1OC the results were KCNQ2 block inactive.
Screening Cc1ccc(CN2CCc3c(OCC(=O)Nc4cccc(C)c4C)cccc3C2=O)cc1 returned KCNQ2 block -7.17* and KCNQ2 enhance -7.17.
`COc1ccccc1-c1cc(C(=O)N2CCCc3ccccc32)no1` gave KCNQ2 block -6.03* and KCNQ2 enhance -6.03.
For c1ccc2c(Nc3nc(N4CCOCC4)c4ccccc4n3)cccc2c1 the results were KCNQ2 block -6.55* and KCNQ2 enhance -6.55.
CC(C)n1c2ccccc2c2cc([N+](=O)[O-])ccc21 was read as KCNQ2 block inactive and KCNQ2 enhance 0.71.
Screening Cc1cc(Oc2ccc(C(C)(C)C)cc2)nc(N2CCOCC2)n1 returned KCNQ2 block -6.23* and KCNQ2 enhance -6.23.
Screening CCCc1cc(=O)[nH]c(SCC(=O)N(CC)c2c(N)n(Cc3ccccc3)c(=O)[nH]c2=O)n1 returned KCNQ2 block inactive.
C=C1CCN([C@@H](Cc2ccccc2)C(=O)NCc2ccc(Cl)c(Cl)c2)S(=O)(=O)c2ccccc21 was read as KCNQ2 block -6.18* and KCNQ2 enhance -6.18.
`Clc1ccc(-c2nnc(-c3ccccc3)c(-c3ccccc3)n2)cc1` gave KCNQ2 block -6.24* and KCNQ2 enhance -6.24.
For CCCCN1C(=O)C2Cc3c([nH]c4ccccc34)CN2C1=S (centres undefined) the results were KCNQ2 block -5.56* and KCNQ2 enhance -5.56.
`CC(=O)Nc1cccc(C(=O)OC(C)C(=O)NC(=O)NC2CCCCC2)c1` (centres undefined) gave KCNQ2 block inactive.
Screening CCOc1ccc2nc(/N=C/c3c(C)[nH]n(-c4ccccc4)c3=O)sc2c1 returned KCNQ2 block inactive and KCNQ2 enhance 20.2*.
`COc1cc(NC(=O)C(Cc2ccccc2)n2cccc2)cc(OC)c1` (centres undefined) gave KCNQ2 block inactive.
For CC(C)CC(=O)Nc1ccc2c3c(cccc13)CC2 the results were KCNQ2 block inactive and KCNQ2 enhance 25.5*.
Screening C=CCOc1cccc(C2/C(=C(\O)c3ccc4c(c3)OCCO4)C(=O)C(=O)N2CCN2CCOCC2)c1 (centres undefined) returned KCNQ2 block inactive and KCNQ2 enhance 1.72.
`CCN(C(=O)CN1C(=O)NC2(CCc3ccccc32)C1=O)C1CCCCC1` (centres undefined) gave KCNQ2 block inactive.
For NC(=O)CC[C@H](NC(=O)c1ccc(F)cc1)C(=O)OCC(=O)NCc1ccc(F)cc1 the results were KCNQ2 block inactive and KCNQ2 enhance 0.5.
`Cc1cccc(NC(=O)c2cccc(S(=O)(=O)N3CCc4ccccc4C3)c2)n1` gave KCNQ2 block inactive.
`Cc1ccc(S(=O)(=O)Nc2c(O)ccc3ccccc23)cc1` gave KCNQ2 block inactive and KCNQ2 enhance 2.44.
For CCc1sc(NC(=O)C(C)C)nc1-c1ccccc1 the results were KCNQ2 block inactive.
Screening COc1cc(C#N)ccc1OCC(=O)N1CCc2ccccc2C1 returned KCNQ2 block inactive.
`Cc1ccc(S(=O)(=O)NC(=O)c2cc(C)n(C3CC3)c2C)cc1` gave KCNQ2 block inactive and KCNQ2 enhance 1.96.
For CC(C)N(C(=O)CSc1nc2ccccc2n1-c1ccccc1)C(C)C the results were KCNQ2 block -6.01* and KCNQ2 enhance -6.01.
CC1CCN(S(=O)(=O)N2CCC(C(=O)NCc3ccc4c(c3)OCO4)CC2)CC1 was read as KCNQ2 block inactive and KCNQ2 enhance 0.08.
For CCOC(=O)C1CCCN(C(=O)c2cc(Nc3ccc(OC)cc3OC)nc3ccccc23)C1 (centres undefined) the results were KCNQ2 block -7.62* and KCNQ2 enhance -7.62.
`Nc1cc(=O)[nH]c(=O)n1CCc1ccccc1` gave KCNQ2 block inactive.
COc1ccccc1NC(=O)CNC(c1ccccc1)c1ccccc1 was read as KCNQ2 block -6.07* and KCNQ2 enhance -6.07.
CCOC(=O)[C@@H]1[C@H]2COc3ccccc3[C@@H]2N2C(=O)N(c3cccc(C)c3)C(=O)[C@]12C was read as KCNQ2 block inactive and KCNQ2 enhance 0.36.
NC(=O)C1CCN(CC(=O)Nc2nc(-c3ccccc3)cs2)CC1 was read as KCNQ2 block inactive.
For Cc1cccc(C)c1OCc1cc(C(=O)N2CCC(C3CCCCC3)C2)no1 (centres undefined) the results were KCNQ2 block inactive.
Cc1ccc(NC(=S)NCc2ccc3c(c2)cc(C)n3C)c(C)c1 was read as KCNQ2 block inactive and KCNQ2 enhance 0.22.
`CCc1cc2c(nc1CC)CCN(CC/C(C)=N/OC[C@H]1O[C@H](c3ccccc3)C=C[C@@H]1Oc1ccc(OC)cc1)C2` gave KCNQ2 block inactive.

Screens as filed in PubChem BioAssay.
